The whole screen tested about 66,000 compounds, of which about 960 (1.5%) showed an effect of 50% or more. What follows is part of a selection rich in strong results, with near analogues and random picks from the rest.
Tested on: Trypanosoma brucei
Experiment: Trypanosoma brucei 72 hour study
Assay type: functional, organism-based
Parameters: scale not given: in the data most compounds retested in dose-response had high values

| Structure (SMILES) | Percent Effect (30.3 µM, […]) [%] | Percent Effect (30 µM, 30.03 µM) [%] |
| --- | --- | --- |
| O=C(O)C(F)(F)F.c1cnc(N2CCC3(CC2)CN(CC2CC2)c2ccccc23)nc1 | 99.63 |  |
| CN(C)c1nc(N)nc(CN2CCCC2c2cccs2)n1 (stereo unspecified) |  | -6.91 |
| O=C(O)C(F)(F)F.O=C(O)C(F)(F)F.O=C1NC2(CCN(Cc3ccc(F)cc3)CC2)CC1c1ccncc1 (stereo unspecified) |  | 28.32 |
| CCSc1cncc(N2CCC(C(=O)Nc3ccccn3)CC2)n1 | 12.36 |  |
| O=C(C1CCCC1)N1C[C@@H]2CCN(c3cnccn3)C[C@@H]2C1.O=C(O)C(F)(F)F | -13.6 |  |
| CS(=O)(=O)N1CCO[C@H]2[C@@H](Oc3ncccc3F)CC[C@@H]21.O=C(O)C(F)(F)F | 12.73 |  |
| CCn1ncc(-c2cc(C(F)(F)F)nc(N3CCC(N)CC3)n2)c1C | 100.2 |  |
| Cc1ccc(CN2C[C@@H]3[C@@H](C(=O)NCC(C)C)CCS(=O)(=O)[C@@H]3C2)cc1.O=C(O)C(F)(F)F | -11.51 |  |
| Cl.Cn1cc(CN(Cc2ccccc2)Cc2ccccn2)cn1 | -17.42 |  |
| Cc1nc(N)nc(C)c1CC(=O)NCc1ccc2nonc2c1 |  | -40.59 |
| CN1CC(=O)N(c2ccccc2)CC12CCN(C(=O)c1ccnnc1)C2.O=C(O)C(F)(F)F (stereo unspecified) | -13.49 |  |
| CCc1ccc(S(=O)(=O)N2Cc3c(CN(C)C)nn(C)c3C2)cc1.O=C(O)C(F)(F)F | -1.293 |  |
| CC(C)CC(=O)N1CC(=O)c2sc(Nc3ccc(C#N)cc3)nc2C1 | -13.31 |  |
| CN(C)S(=O)(=O)c1ccc(-c2nc(C#N)c(NC(C)(C)C)o2)o1.Cl |  | 94.64 |
| Cc1c[nH]c(CN2CCC3(CCCN(Cc4ccc(F)c(F)c4)C3)C2)n1 (stereo unspecified) |  | 12.03 |
| CC(C)C(=O)N1CCC(n2nc(-c3ccco3)ccc2=O)CC1 | -15.18 |  |
| Cc1nc(CN2CCCC(CCc3ccccc3C(F)(F)F)C2)co1 (stereo unspecified) | 52.02 |  |
| Cc1cccc(CNC(=O)CNc2cc(CO)ccc2Cl)c1 |  | 50.69 |
| Cc1cnc(N2CCCC3(COCCN(c4nccs4)C3)C2)nc1 (stereo unspecified) | -22.75 |  |
| CCCN1CCN(C(=O)c2cnn(-c3ccccc3F)c2)CC1 |  | 55.35 |
| C1CC(NCC2CC2)CN(Cc2noc(C3CC3)n2)C1 (stereo unspecified) | -4.666 |  |
| CN(C)C[C@@H]1C[C@@H]2CN(C(=O)c3ccoc3)CC[C@@H]2N1CC1CC1.O=C(O)C(F)(F)F | -22.29 |  |
| COc1ccc(NC(=O)c2cnc(C3CCN(C)CC3)nc2C)cc1 | -7.704 |  |
| CCc1cc(=O)[nH]c(-n2nc(C3CC3)cc2NC(=O)C2CC2)n1 |  | 97.36 |
| O=c1c(CN2CC3CCCN3C[C@@H]2CCO)coc2ccc(Cl)cc12 (stereo partly specified) | -20.01 |  |
| CC[C@@H]1N(Cc2ccc(F)cc2)CCC[C@]12CCC(=O)N2CCOC.O=C(O)C(F)(F)F | -80.81 |  |

| Structure (SMILES) | Percent Effect (30.3 µM, […]) [%] | Percent Effect (30 µM, 30.03 µM) [%] |
| --- | --- | --- |
| Cc1cc(NCCN)nc2ccccc12.O=[N+]([O-])O | -46.24 |  |
| O=C(COCC(F)(F)F)NS(=O)(=O)c1ccc2c(c1)OCCCO2 | -2.455 |  |
| N[C@H]1CC[C@@H](n2cc(C(=O)N[C@H]3CCCc4ccccc43)nn2)CC1 |  | -48.79 |
| CC(C)CC(=O)N1CC(=O)c2sc(Nc3ccc(F)cc3)nc2C1 | -26.14 |  |
| O=C(Nc1cccnc1)C1Cc2nc(-c3ccsc3)sc2N1CC1CC1.O=C(O)C(F)(F)F (stereo unspecified) | 60.89 |  |
| CCn1cc(S(=O)(=O)N2CCC(C)Sc3ccccc32)cn1 (stereo unspecified) |  | -33.91 |
| COCCn1ccc2cc(NC(C)=O)ccc21 |  | 20.32 |
| CCC(NC(=O)C1CCN(S(C)(=O)=O)CC1)c1ccc(C)c(C)c1 (stereo unspecified) |  | -5.711 |
| CC(C)C1CN(S(C)(=O)=O)CCCN1Cc1ccc(F)cc1 (stereo unspecified) |  | -25.6 |
| Cc1oncc1C(=O)N1CC[C@H]2[C@H](C[C@@H](CN(C)C)N2CC2CC2)C1.O=C(O)C(F)(F)F.O=C(O)C(F)(F)F | -0.8006 |  |
| Cl.c1cncc(CNc2cncc(C3CCCN3)n2)c1 (stereo unspecified) | -3.878 |  |
| CCCc1cc(=O)[nH]c(-n2nc(C3CC3)cc2N)n1 |  | 78.26 |
| CCOC(=O)[C@@H]1[C@@H](OC)C(=O)N(C)C12CCN(C(=O)C(CC)CC)CC2 | 47.28 |  |
| Cc1cc(C(F)(F)F)nn1CC(C)C(=O)Nc1cccnc1 (stereo unspecified) | -4.531 |  |
| CCCNC(=O)c1cc2c(c3ccccc3n2C)n1C(=O)N(C)C | 27.2 |  |
| Cc1csc(C(Cc2ccsc2)NC(=O)CN(C)Cc2ccccn2)n1.Cl (stereo unspecified) | 18.37 |  |
| CS(=O)(=O)NCc1cnc2n1CCN(Cc1cccnc1)CC2.O=C(O)C(F)(F)F.O=C(O)C(F)(F)F |  | -10.23 |
| COc1ccccc1CNC(=O)Cn1ncc2c1c(C)nn2C |  | 68.66 |
| Cl.c1ccc(CCNc2cccc(C3CCCNC3)n2)cc1 (stereo unspecified) | 66.04 |  |
| O=C(O)C1CN(c2cncc(Cc3ccccc3F)n2)C1 | -23.43 |  |
| Cc1nc(C)c(C(=O)N2CCc3nc4c(C)csc4c(=O)n3CC2)s1.Cl | -52.81 |  |
| CN(Cc1ccc(C#N)cc1)c1ncc(C(N)=O)cc1Cl | 12.46 |  |
| CCS(=O)(=O)c1ccccc1N1CCC(NC(=O)NC2CCCC2)CC1 |  | 7.94 |
| C/C=C(\C)CN(CCN1CCOCC1)Cc1ccco1 | -0.5994 |  |
| CCc1ccc(NC(=O)N2C[C@H]3C[C@H](C(=O)NC4CCC4)[C@@H](C2)O3)cc1 | -16.27 |  |

From ChEMBL document CHEMBL3988442, “University of Dundee, Small-Polar-MMV Screening Library” (2021)
